Test results published in PubChem BioAssay AID504727 (Broad Institute, 2011).
The source made the active and inactive calls.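 Rule for the calls: active = fitted half-maximal concentration AC50 at or below ten times the highest valid tested dose, with signal falling as DNA is displaced (actives reach about 34 µM in these data); inconclusive = flat fit at moderate signal loss, or poor fit quality; inactive = the rest, including signal rising instead of falling.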

Assay: DNA intercalators displacing acridine orange, dose response, artefact control for KSHV LANA DNA-binding inhibitor project, biochemical, fluorescence polarization, cherry-picked samples, set 2 (AID 504727)
Conditions: AC50: Acridine orange-DNA displacement; series mostly up to 35 µM

Row | SMILES | AC50
1 | O=C(c1coc(=O)c(Br)c1)N1CCCc2ccccc21 | inactive
2 | CC(Sc1ncccn1)C(=O)NNC(=O)c1cccc(Cl)c1 (centres undefined) | inactive
3 | COc1cccc2c1C(=O)c1c(O)c3c(c(O)c1C2=O)CC(O)(C(C)=NNC(=O)c1ccc(Cl)c(Cl)c1)CC3OC1CC(N)C(O)C(C)O1 (centres undefined) | 2050 nM (active)
4 | Cn1c(N)c(C(=O)COC(=O)c2ccc(Cl)c(S(=O)(=O)N3CCCC3)c2)c(=O)n(C)c1=O | inactive
5 | FC(F)(F)c1nnc(-c2ccccc2)nc1N1CCCC1 | inactive
6 | CCCC1(C2CCCC2)NC(=O)NC1=O (centres undefined) | inactive
7 | Cc1ccccc1C1=C/C(=C(\SS/C(C(=O)c2ccc(OCC(=O)O)c(Cl)c2Cl)=C2\C=C(c3ccccc3C)SS2)C(=O)c2ccc(OCC(=O)O)c(Cl)c2Cl)SS1 | inactive
8 | O=C(Cn1c2ccccc2c2nc3n(c(=O)c21)CCS3)Nc1ccccc1C(F)(F)F | inactive
9 | O=C(O)C1Nc2ccc(Br)cc2C2C=CCC12 (centres undefined) | inactive
10 | COC(=O)C1CCN(C(=O)COC(=O)Cc2c[nH]c3ccccc23)CC1 | inactive
11 | COc1cccc2c1C(=O)c1c(O)c3c(c(O)c1C2=O)C[C@@](O)(C(C)=O)C[C@@H]3O[C@H]1C[C@H](N)[C@H](O)[C@H](C)O1 | 1890 nM (active)
12 | NC(=S)N/N=C/c1cn(CCC(=O)O)nc1-c1cccc(Br)c1 | inactive
13 | CC(C)c1ccc(CNc2ccc([N+](=O)[O-])cn2)cc1 | inactive
14 | O=C(NCCCN1CCCC1=O)c1ccc2c(c1)ncn2C1CCCCC1 | inactive
15 | O=C(O)CCCN1C(=O)/C(=C/C=C/c2ccco2)SC1=S | inactive
16 | COC(=O)Cn1c(=NC(=O)c2sc3ccccc3c2Cl)sc2cc(S(N)(=O)=O)ccc21 | inactive
17 | COc1ccc(N(CC(=O)NCc2ccc3c(c2)OCO3)C(=O)c2csnn2)cc1 | inactive
18 | O=C(O)COc1ccc2c(c1)O/C(=C\c1ccco1)C2=O | inactive
19 | CC(C)CN(C(=O)CSc1nncn1C)C1CCS(=O)(=O)C1 (centres undefined) | inactive
20 | O=C1CC(=O)N(Cc2ccco2)C(=O)N1 | inactive

Row | SMILES | AC50
21 | Cc1cc(N)ccc1N=Nc1c(C)n(C)n(-c2ccccc2)c1=O | inactive
22 | CC(C)N(Cc1ccccc1)C(=O)Cn1c(=O)cnc2ccccc21 | inactive
23 | O=S(=O)(O)c1cccc2cccc(Nc3ccccc3)c12 | inactive
24 | CCCc1nc(NCc2ccccn2)c2nnn(Cc3ccccc3F)c2n1 | inactive
25 | O=C(NCc1cccnc1)C(=O)C1C(=O)Nc2ccccc21 (centres undefined) | inactive
26 | Cc1ccc(/C=C/S(=O)(=O)N2CCC(C(=O)O)CC2)cc1 | inactive
27 | CCOC(=O)[C@H]1[C@H]2COc3cc(OC)ccc3[C@@H]2N2C(=O)CN(Cc3ccc(OC)cc3)C(=O)[C@@]12C | inactive
28 | O=C(O)c1cc(N2C(=O)C=CC2=O)cc(N2C(=O)C=CC2=O)c1 | inactive
29 | Cc1ccc(N2CC(C(=O)Nc3nnc(SCC(=O)Nc4nc(C)cs4)s3)CC2=O)cc1 (centres undefined) | inactive
30 | O=c1[nH]nc(CSCc2ccccc2Cl)[nH]1 | inactive
31 | CN(C)S(=O)(=O)c1cccc(N2C(=O)CC3(CCCCC3)CC2=O)c1 | inactive
32 | CCOC(=O)C1C2C=CC3(CN(c4cccc(Cl)c4)C(=O)C13)O2 (centres undefined) | inactive
33 | O=C(O)c1ccc2c(c1)C(=O)/C(=C\c1ccco1)C2=O | inactive
34 | COc1cc(OC)cc(-c2c(-c3ccsc3)c3cc(Br)ccc3n2C)c1 | inactive
35 | COc1ccc(C2(CNC(=O)CCC(=O)O)CCCC2)cc1OC | inactive
36 | Cc1cc(NC(=O)CCC(=O)N(CCC(C)C)C(C(=O)NC2CCCC2)c2cccnc2)no1 (centres undefined) | inactive
37 | COc1cc(C(=O)O)cc(NC(=O)c2ccco2)c1OC | inactive
38 | C/C(=N/NC(=O)c1ccncc1)c1cc2ccc(O)cc2oc1=O | 343 nM (active)
39 | COc1ccc(CCNC(=O)CCCNC(=O)Cn2cnc3sc(C)c(C)c3c2=O)cc1OC | inactive
